In PubChem BioAssay (EPA / NIEHS):
Records with an inconclusive call do not appear. Active and inactive are the calls of the source. Rule for the calls: active = hit-call score of the fitted dose curve at least 0.9, where 1 is the maximum; inconclusive = response in the unintended direction; inactive = score below 0.9.

Legend:
[1] = system: guinea pig Atrionatriuretic Peptide Receptor A (ANPA), gene 100135578; assay: NVS_GPCR_gANPA: NovaScreen (NVS) G Protein-Coupled Receptor Assay for guinea pig Atrionatriuretic Peptide Receptor A (ANPA) (AID 2283291)
Procedure, shortened: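 Displacement of specific radioligand from guinea pig cerebellum membranes was read by scintillation after 1 h. A duplicate single-point screen at 25 uM was followed by a concentration series up to 50 uM, analysed relative to DMSO.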

[2] = system: rat Adrenergic, Alpha 1B Receptor (Adra1B), gene 24173; assay: NVS_GPCR_rAdra1B: NovaScreen (NVS) G Protein-Coupled Receptor Assay for rat Adrenergic, Alpha 1B Receptor (Adra1B) (AID 2283297)
Procedure, shortened: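 Filter-binding radioligand competition on membranes from rat liver, read after 1 h by scintillation counting. Single-concentration duplicate screen at 25 uM, followed by concentration-response on actives, normalised to DMSO.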

[3] = biological target: rat Serotonin, 5-Hydroxytryptamine Receptor (5HT), Non-Selective Binding, Htr1a (gene 24473) (UniProt P19327); assay: NVS_GPCR_r5HT_NonSelective: NovaScreen (NVS) G Protein-Coupled Receptor Assay for rat Serotonin, 5-Hydroxytryptamine Receptor (5HT), Non-Selective Binding (AID 2283295)
Procedure, shortened: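 Rat cortex membrane preparation incubated 1 h with radioligand and test chemical; bound radioactivity counted after filtration. Screening began in duplicate at 25 uM with concentration-series follow-up; fitting relative to DMSO.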

[4] = biological target: rat Adrenergic, Alpha 1A Receptor (Adra1A), Adra1a (gene 29412) (UniProt P43140); assay: NVS_GPCR_rAdra1A: NovaScreen (NVS) G Protein-Coupled Receptor Assay for rat Adrenergic, Alpha 1A Receptor (Adra1A) (AID 2283296)
Procedure, shortened: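 Filter radiodetection after 1 h competitive binding on CEC-pretreated rat cortical membranes. Duplicate single-point screening at 25 uM; active chemicals retested across concentration series.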

[5] = biological target: rat Corticotropin Releasing Factor Receptor (CRF), Crhr1 (gene 58959) (UniProt P35353); assay: NVS_GPCR_rCRF: NovaScreen (NVS) G Protein-Coupled Receptor Assay for rat Corticotropin Releasing Factor Receptor (CRF) (AID 2283300)
Procedure, shortened: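 Single-concentration (25 uM, duplicate) radioligand binding on rat cortical membrane preparations, counted by scintillation after 2 h. Activity scored as signal loss relative to DMSO negative control.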

[6] = biological target: rat Histamine Receptor (H3), Hrh3 (gene 85268) (UniProt Q9QYN8); assay: NVS_GPCR_rH3: NovaScreen (NVS) G Protein-Coupled Receptor Assay for rat Histamine Receptor (H3) (AID 2283303)
Procedure, shortened: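 Filter-binding radioligand competition on rat forebrain membranes, 1 h incubation; compounds screened at 25 µM in duplicate and followed in concentration series to 50 µM, loss of bound signal vs DMSO.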

Adra2b (gene 24174) = Adra2b (gene 24174) (UniProt P19328); assay: NVS_GPCR_rmAdra2B: NovaScreen (NVS) G Protein-Coupled Receptor Assay for hybird cells Adrenergic, Alpha 2B Receptor (Adra2B) (AID 2283306)
Procedure, shortened: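 Compounds screened first at 25 uM in duplicate, with actives followed up in concentration-response; specific radioligand displacement from hybrid neuroglioma/blastoma cell membrane preparations measured by filter scintillation counting after 1 h, normalized to DMSO.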

[7] = biological target: rat Opioid Receptor, Non-selective Sodium (Na+) Binding, Oprm1 (gene 25601) (UniProt P33535); assay: NVS_GPCR_rOpiate_NonSelectiveNa: NovaScreen (NVS) G Protein-Coupled Receptor Assay for rat Opioid Receptor, Non-selective Sodium (Na+) Binding (AID 2283311)
Procedure, shortened: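 Filtration radioligand binding on rat forebrain membrane preparations, read 1.5 h after dosing. Single-concentration 25 µM primary screen in duplicate, followed by singleton concentration series to 50 µM max for actives; DMSO baseline.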

[8] = biological target: rat Adrenergic Receptor, Beta (Adrb), Non-selective Binding, Adrb1 (gene 24925) (UniProt P18090); assay: NVS_GPCR_rAdrb_NonSelective: NovaScreen (NVS) G Protein-Coupled Receptor Assay for rat Adrenergic Receptor, Beta (Adrb), Non-selective Binding (AID 2283298)
Procedure, shortened: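 Rat cortical membranes incubated 1 h with beta-adrenergic radioligand and test chemical; bound ligand measured by filtration and scintillation counting. Screen at 25 uM duplicate, then concentration series with 50 uM maximum; loss of signal versus DMSO.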

[9] = biological target: rat Gamma-Aminobutyric Acid Type B Receptor (GABBR), Gabbr1 (gene 81657) (UniProt Q9Z0U4); assay: NVS_GPCR_rGABBR: NovaScreen (NVS) G Protein-Coupled Receptor Assay for rat Gamma-Aminobutyric Acid Type B Receptor (GABBR) (AID 2283301)
Procedure, shortened: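 Rat cortical membrane preparation, competitive radioligand binding for 1 h with filtration and scintillation readout. Actives from duplicate single-point 25 uM screening proceeded to concentration series with 50 uM top concentration.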

[10] = biological target: rat Adrenergic Receptor, Alpha 2 (Adra2), Non-selective Binding, Adra2a (gene 25083) (UniProt P22909); assay: NVS_GPCR_rAdra2_NonSelective: NovaScreen (NVS) G Protein-Coupled Receptor Assay for rat Adrenergic Receptor, Alpha 2 (Adra2), Non-selective Binding (AID 2283299)
Procedure, shortened: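 Filter-based scintillation counting of radioligand binding to rat cortical membrane receptors, measured 1.25 hours post-dosing; loss of signal versus DMSO indicates displacement. Initial single-concentration duplicate at 25 uM, then concentration series.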

[11] = biological target: rat Neurotensin Receptor (NTS), Ntsr1 (gene 366274) (UniProt P20789); assay: NVS_GPCR_rNTS: NovaScreen (NVS) G Protein-Coupled Receptor Assay for rat Neurotensin Receptor (NTS) (AID 2283308)
Procedure, shortened: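 Single-point duplicates at 25 uM, then concentration series to 50 uM max for hits, measured radioligand displacement on rat forebrain membrane preparations. Bound label counted by filtration scintillation at 1 h; signal loss relative to DMSO fitted.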

[12] = biological target: human Neonicotinoid receptor (NNR), CHRNA2 (gene 1135) (UniProt Q15822); assay: NVS_LGIC_hNNR_NBungSens: NovaScreen (NVS) Ligand-Gated Ion Channel Assay for human Neonicotinoid receptor (NNR) (AID 2283313)
Procedure, shortened: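 Compounds first screened in duplicate at 25 uM, then actives re-tested in single-replicate dose series up to 50 uM. Binding measured as displacement of specific radioligand from neuroblastoma membrane receptors after 2 h, scintillation read on filters.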

rat Corticotropin Releasing Factor Receptor (CRF), Crhr1 (gene 58959), sequence (P35353 whole entry, looked up): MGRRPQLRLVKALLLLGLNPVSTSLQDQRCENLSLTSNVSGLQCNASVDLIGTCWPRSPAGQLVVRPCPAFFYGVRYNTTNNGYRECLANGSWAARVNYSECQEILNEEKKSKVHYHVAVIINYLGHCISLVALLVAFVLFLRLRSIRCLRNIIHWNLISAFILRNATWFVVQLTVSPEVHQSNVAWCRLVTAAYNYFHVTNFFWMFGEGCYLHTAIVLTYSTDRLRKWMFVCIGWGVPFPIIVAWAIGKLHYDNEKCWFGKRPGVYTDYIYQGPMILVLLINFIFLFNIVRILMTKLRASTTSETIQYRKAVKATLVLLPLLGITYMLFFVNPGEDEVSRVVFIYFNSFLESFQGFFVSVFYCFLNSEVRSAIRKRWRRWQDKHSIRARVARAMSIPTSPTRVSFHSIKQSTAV
rat Opioid Receptor, Non-selective Sodium (Na+) Binding, Oprm1 (gene 25601), sequence (P33535 whole entry, looked up): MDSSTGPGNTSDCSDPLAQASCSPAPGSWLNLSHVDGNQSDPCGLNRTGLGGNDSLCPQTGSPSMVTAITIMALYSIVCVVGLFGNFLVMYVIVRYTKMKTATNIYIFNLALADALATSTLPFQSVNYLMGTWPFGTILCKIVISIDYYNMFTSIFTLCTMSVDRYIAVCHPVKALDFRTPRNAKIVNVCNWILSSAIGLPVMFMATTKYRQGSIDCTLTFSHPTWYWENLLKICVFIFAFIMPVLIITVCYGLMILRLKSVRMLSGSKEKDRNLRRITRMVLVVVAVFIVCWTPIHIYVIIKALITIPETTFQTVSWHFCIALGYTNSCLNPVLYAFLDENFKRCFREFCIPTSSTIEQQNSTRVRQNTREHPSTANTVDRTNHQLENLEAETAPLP
rat Adrenergic Receptor, Beta (Adrb), Non-selective Binding, Adrb1 (gene 24925), sequence (P18090 whole entry, looked up): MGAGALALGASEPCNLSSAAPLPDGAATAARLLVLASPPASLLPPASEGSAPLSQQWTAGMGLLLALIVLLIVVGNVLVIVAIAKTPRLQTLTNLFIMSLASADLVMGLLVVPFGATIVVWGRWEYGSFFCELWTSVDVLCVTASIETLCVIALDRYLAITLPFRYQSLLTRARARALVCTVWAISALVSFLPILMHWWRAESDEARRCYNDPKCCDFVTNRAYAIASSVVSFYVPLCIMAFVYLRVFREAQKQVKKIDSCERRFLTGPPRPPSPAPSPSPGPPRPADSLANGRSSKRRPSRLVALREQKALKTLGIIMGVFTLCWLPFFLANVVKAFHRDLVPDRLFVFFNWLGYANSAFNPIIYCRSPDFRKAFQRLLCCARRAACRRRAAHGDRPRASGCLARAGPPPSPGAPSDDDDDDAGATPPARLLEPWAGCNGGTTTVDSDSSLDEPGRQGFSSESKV
human Neonicotinoid receptor (NNR), CHRNA2 (gene 1135), sequence (Q15822 whole entry, looked up): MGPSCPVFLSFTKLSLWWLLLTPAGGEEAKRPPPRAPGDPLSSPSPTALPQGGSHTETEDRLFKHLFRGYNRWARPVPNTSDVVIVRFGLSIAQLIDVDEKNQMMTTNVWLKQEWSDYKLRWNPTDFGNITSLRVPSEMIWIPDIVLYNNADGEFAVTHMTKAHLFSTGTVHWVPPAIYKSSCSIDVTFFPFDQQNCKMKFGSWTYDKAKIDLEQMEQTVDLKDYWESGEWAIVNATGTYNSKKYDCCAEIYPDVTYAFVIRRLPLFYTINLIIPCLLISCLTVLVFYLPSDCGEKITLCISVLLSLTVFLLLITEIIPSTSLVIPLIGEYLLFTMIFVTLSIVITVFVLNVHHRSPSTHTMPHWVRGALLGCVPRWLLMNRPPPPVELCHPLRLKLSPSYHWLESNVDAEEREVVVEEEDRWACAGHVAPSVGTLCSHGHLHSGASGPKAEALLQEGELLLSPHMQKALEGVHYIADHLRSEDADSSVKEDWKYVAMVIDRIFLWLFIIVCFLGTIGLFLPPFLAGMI
Adra2b (gene 24174), sequence (P19328 whole entry, looked up): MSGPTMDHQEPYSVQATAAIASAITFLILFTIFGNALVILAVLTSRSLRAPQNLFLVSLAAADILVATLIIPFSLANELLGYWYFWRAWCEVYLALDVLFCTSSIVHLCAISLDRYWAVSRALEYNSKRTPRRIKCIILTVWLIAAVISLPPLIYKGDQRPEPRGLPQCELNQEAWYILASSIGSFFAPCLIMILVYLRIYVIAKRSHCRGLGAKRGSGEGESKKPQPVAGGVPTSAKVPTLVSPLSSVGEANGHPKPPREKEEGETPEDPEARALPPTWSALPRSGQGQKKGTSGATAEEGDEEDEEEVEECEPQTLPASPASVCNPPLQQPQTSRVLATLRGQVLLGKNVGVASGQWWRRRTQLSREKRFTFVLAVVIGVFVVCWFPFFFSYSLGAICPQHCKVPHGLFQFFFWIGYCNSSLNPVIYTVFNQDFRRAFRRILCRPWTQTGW
rat Adrenergic Receptor, Alpha 2 (Adra2), Non-selective Binding, Adra2a (gene 25083), sequence (P22909 whole entry, looked up): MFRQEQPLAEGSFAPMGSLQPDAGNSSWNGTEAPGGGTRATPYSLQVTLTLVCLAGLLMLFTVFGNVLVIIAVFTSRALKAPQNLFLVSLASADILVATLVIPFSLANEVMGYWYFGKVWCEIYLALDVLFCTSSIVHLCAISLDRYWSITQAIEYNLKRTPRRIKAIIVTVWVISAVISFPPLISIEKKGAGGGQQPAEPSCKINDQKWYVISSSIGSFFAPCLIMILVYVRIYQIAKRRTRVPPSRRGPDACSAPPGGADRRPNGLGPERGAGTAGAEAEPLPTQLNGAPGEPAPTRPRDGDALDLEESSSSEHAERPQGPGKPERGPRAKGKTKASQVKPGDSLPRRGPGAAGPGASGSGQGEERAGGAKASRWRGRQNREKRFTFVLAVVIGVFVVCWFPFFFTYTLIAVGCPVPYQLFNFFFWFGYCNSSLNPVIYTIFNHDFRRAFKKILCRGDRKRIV
rat Serotonin, 5-Hydroxytryptamine Receptor (5HT), Non-Selective Binding, Htr1a (gene 24473), sequence (P19327 whole entry, looked up): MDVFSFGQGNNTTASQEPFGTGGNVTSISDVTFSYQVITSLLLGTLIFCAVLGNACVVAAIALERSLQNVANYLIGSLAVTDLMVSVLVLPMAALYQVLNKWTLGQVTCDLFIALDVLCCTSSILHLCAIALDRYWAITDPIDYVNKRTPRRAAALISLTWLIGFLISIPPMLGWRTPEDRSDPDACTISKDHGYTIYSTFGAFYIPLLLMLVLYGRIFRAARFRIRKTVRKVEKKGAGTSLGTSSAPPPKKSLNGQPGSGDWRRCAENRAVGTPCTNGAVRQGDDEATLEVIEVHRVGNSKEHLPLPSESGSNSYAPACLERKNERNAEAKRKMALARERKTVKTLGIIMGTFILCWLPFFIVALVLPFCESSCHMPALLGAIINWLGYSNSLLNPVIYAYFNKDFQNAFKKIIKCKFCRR
rat Gamma-Aminobutyric Acid Type B Receptor (GABBR), Gabbr1 (gene 81657), sequence (Q9Z0U4 whole entry, looked up): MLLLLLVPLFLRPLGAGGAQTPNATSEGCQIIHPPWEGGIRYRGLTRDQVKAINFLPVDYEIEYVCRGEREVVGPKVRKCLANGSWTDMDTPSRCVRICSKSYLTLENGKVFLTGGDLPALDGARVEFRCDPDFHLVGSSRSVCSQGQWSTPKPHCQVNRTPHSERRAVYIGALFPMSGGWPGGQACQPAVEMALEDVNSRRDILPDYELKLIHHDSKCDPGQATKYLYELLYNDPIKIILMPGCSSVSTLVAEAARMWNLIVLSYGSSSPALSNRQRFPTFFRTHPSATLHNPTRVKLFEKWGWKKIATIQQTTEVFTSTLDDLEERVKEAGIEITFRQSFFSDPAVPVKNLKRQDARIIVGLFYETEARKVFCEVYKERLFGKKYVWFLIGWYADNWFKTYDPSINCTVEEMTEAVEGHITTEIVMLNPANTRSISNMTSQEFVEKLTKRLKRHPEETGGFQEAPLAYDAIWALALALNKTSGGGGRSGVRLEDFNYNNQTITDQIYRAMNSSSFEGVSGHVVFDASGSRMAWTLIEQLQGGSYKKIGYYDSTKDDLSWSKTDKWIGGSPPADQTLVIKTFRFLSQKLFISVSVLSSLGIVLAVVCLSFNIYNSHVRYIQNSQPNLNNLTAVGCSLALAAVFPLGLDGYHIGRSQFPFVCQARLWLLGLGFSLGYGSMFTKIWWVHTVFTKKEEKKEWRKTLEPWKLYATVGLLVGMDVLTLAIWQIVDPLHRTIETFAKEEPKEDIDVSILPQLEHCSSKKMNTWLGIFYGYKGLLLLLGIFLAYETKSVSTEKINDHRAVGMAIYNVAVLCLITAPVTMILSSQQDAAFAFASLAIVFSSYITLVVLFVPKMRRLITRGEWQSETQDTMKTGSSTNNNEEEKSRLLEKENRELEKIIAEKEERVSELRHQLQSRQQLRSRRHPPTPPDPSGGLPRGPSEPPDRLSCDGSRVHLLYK
rat Neurotensin Receptor (NTS), Ntsr1 (gene 366274), sequence (P20789 whole entry, looked up): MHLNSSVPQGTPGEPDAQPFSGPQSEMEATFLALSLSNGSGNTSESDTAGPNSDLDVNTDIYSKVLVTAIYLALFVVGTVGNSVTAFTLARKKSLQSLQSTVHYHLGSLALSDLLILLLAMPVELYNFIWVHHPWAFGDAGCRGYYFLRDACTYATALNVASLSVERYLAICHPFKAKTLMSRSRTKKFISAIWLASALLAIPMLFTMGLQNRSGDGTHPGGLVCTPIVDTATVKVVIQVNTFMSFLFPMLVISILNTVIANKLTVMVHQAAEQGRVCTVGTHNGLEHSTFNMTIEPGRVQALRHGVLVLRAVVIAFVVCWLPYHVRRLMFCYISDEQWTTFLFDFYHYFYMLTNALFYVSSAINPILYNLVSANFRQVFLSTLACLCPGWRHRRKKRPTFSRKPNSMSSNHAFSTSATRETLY
rat Adrenergic, Alpha 1A Receptor (Adra1A), Adra1a (gene 29412), sequence (P43140 whole entry, looked up): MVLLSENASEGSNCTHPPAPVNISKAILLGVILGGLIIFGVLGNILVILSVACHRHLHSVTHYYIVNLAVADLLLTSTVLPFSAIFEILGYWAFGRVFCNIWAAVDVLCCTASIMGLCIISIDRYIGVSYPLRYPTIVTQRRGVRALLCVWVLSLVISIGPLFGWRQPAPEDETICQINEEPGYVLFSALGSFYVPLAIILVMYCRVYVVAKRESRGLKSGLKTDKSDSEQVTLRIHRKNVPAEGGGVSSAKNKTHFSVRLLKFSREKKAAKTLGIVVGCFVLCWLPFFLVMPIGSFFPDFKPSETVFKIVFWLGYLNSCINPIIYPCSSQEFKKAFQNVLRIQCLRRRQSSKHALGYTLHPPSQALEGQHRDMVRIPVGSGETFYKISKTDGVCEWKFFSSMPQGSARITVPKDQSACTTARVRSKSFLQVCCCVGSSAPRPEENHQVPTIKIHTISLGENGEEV

## O=S(=O)(O)C(F)(F)C(F)(F)C(F)(F)C(F)(F)C(F)(F)C(F)(F)C(F)(F)C(F)(F)F
[1]
  outcome: inactive
[2]
  outcome: inactive

## CC[C@H](C)[C@H]1O[C@]2(C=C[C@@H]1C)C[C@@H]1C[C@@H](C/C=C(\C)[C@@H](O[C@H]3C[C@H](OC)[C@@H](O[C@H]4C[C@H](OC)[C@@H](O)[C@H](C)O4)[C@H](C)O3)[C@@H](C)/C=C/C=C3\CO[C@@H]4[C@H](O)C(C)=C[C@@H](C(=O)O1)[C@]34O)O2 (tested in a mixture with another compound)
[3]
  AC50: 16.4 µM (active)

## O=C(Nc1ccccc1)Nc1cnns1
[4]
  outcome: inactive
[5]
  outcome: inactive
[6]
  outcome: inactive
Adra2b (gene 24174)
  outcome: inactive
[7]
  outcome: inactive

## CC(C)(C)C(O)C(Oc1ccc(Cl)cc1)n1cncn1 (centres undefined)
[2]
  outcome: inactive

## C#CCN1C(=O)COc2cc(F)c(N3C(=O)C4=C(CCCC4)C3=O)cc21
[8]
  outcome: inactive

## Oc1ccc(Cl)cc1Cc1ccccc1
[8]
  outcome: inactive
[9]
  outcome: inactive

## CCCN(CCOc1c(Cl)cc(Cl)cc1Cl)C(=O)n1ccnc1
[10]
  AC50: 1.85 µM (active)
Adra2b (gene 24174)
  AC50: 3.65 µM (active)

## O=[N+]([O-])c1c(Cl)c(Cl)c(Cl)c(Cl)c1Cl
[5]
  outcome: inactive

## CNC(=O)/C=C(\C)OP(=O)(OC)OC
[11]
  outcome: inactive

## CCOCN(C(=O)CCl)c1c(C)cccc1CC
[7]
  outcome: inactive

## O=[N+]([O-])/N=C1\NCCN1Cc1ccc(Cl)nc1
[12]
  AC50: 8.29 µM (active)

## CCC(C)(C)C(=O)OC1=C(c2ccc(Cl)cc2Cl)C(=O)OC12CCCCC2
[12]
  outcome: inactive
